Compounds with a hit are over-represented: about 0.27% of the library has one in this group of screens.
Tb PFK inh-1: T. brucei PFK enzyme inhibition; O15648; T. brucei PFK, ADP-Glo luminescence; Potency, µM (top dose mostly 57.5 µM), for the others: at the highest dose activity, negative = inhibition, usual class: inhibitors; 330,000 compounds, 0.17% hits;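 also: 0% = uninhibited 1x PFK enzyme wells and -100% = no-enzyme wells; nearly all actives have a fitted effect of over 60% in size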
Target sequence (O15648 whole entry, looked up): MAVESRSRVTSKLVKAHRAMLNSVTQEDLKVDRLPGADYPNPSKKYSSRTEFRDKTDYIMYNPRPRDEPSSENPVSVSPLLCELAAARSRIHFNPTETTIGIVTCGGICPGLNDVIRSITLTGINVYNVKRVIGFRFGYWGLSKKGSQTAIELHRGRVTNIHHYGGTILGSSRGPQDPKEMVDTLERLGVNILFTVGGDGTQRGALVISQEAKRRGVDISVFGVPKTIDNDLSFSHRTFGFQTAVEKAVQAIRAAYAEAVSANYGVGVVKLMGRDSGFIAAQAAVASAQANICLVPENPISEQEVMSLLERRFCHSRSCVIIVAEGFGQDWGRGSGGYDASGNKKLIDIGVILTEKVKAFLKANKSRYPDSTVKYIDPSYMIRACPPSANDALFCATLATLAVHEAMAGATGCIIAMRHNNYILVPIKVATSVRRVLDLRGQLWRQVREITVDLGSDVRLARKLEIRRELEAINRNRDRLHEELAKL
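PFK 1.25 nM, F6P 0.5 mM, ATP 0.1 mM, 0.1 M TEA pH 8.0, 5 mM MgCl2, 0.01% Tween20, 0.1% BSA; 45 min RT. ADP-Glo readout. qHTS titration up to 57 uM; curves fitted, compounds curve-classed.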
B2AR arrestin: agonists driving beta-arrestin recruitment to human beta2-adrenergic receptor; P07550; beta-arrestin recruitment to beta2AR, cell-based reporter; Potency, µM (top dose mostly 46.1 µM), for the others: at the top dose activation, actives largely listed as activators; 330,000 compounds, 0.02% hits;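 also: 0% = DMSO controls and full agonism = EC100 isoproterenol or metaproterenol; nearly all actives have a fitted effect of over 65% in size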
MBNL1-CUG inh: blocks human MBNL1 binding to CUG repeat RNA; TR-FRET MBNL1-His/biotin-(CUG)12 binding, 665/545 ratio; Potency, µM (titrated, usually from 57.5 µM), for the others: at the top dose activity change, negative = inhibition, actives largely listed as inhibitors; 280,000 compounds, 0.036% hits; AID 2675; active = well fitted inhibition curve with a large enough effect in the signal ratio, with a control signal flat, not every such curve was filed as active; inconclusive = small, poorly fitted or top-dose-only effect, or effect the other way, or a change in a side signal; inactive = no such curve, though single readings can be large or run the other way; the % refers to the signal ratio; also: % is scaled to controls: 0 for no effect and ±100 for the full control effect
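TR-FRET between His-tagged MBNL1 and biotin-(CUG)12 RNA, detected with Tb anti-His antibody (0.055 ng/ul) and streptavidin-XL665 (5 nM), 60 min at room temperature. Compounds titrated 92 nM to 58 uM; 665/545 nm ratio normalized to buffer and complex controls.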
Chronic BCR inh: blocks chronic active B-cell receptor signaling; ABC-DLBCL IkBa-CBG/CBR reporter, luminescence ratio, 4 h; Potency, µM (series often up to 46.1 µM), for inactives: top-dose activity change, negative = inhibition, usual class: inhibitors; 340,000 compounds, 0.05% hits; active = well fitted inhibition curve with a large enough effect in the signal ratio, with a control signal flat, not every such curve was filed as active; inconclusive = small, poorly fitted or top-dose-only effect, or effect the other way, or a change in a side signal; the % refers to the signal ratio;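 also: plate controls were basal doxycycline-induced cells for no effect and cells given 10 µM MG132 for full effect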
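TMD8 ABC-DLBCL cells carrying doxycycline-inducible green luciferase fused to IkappaBalpha plus unfused red luciferase were exposed to compounds (up to 46 uM) for 4 hrs at 37C. Activity came from the overlap-corrected green/red luminescence ratio.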
TbPFK ATP: Tb phosphofructokinase inhibition, orthogonal luminescence; AID 504636; Tb PFK enzyme, ATP depletion, Kinase-Glo Plus luminescence; Potency, µM (series often up to 57.5 µM), without a hit: at the highest dose inhibition; 1,100 compounds, 47% hits; shares compounds with Tb PFK inh-1; calls by dose curve; also: nearly all actives have a fitted effect of over 60% in size
Tb PFK inh-2: T. brucei PFK enzyme inhibition, hit validation; Potency, µM (titrated, usually from 57.5 µM), for the others: top-dose activity change, negative = inhibition, hits mostly inhibitors; 1,100 compounds, 41% hits; purified T. brucei PFK, ADP-Glo luminescence, 45 min; shares compounds with Tb PFK inh-1;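 also: plate controls were full PFK enzyme control for no effect and no enzyme control for full effect; nearly all actives have a fitted effect of over 60% in size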
An asterisk follows results filed as active; ? = inconclusive; nt = no result given; [ ] = another dose, or the depositor's remark. Unless noted, calls follow the shape of the dose curve; as a rule, active = well fitted curve in the direction sought with a large enough effect; inconclusive = small, poorly fitted or top-dose-only effect, or another doubt; inactive = no such curve, though single readings can be large; an effect the other way counts as inactive or inconclusive. Potency is read from the fitted curve at half-maximal effect.

SMILES | Tb PFK inh-1 | B2AR arrestin | MBNL1-CUG inh | Chronic BCR inh | TbPFK ATP | Tb PFK inh-2
COc1cc(OC)cc(C(=O)O/N=C(\N)c2ccccn2)c1 | -1% | 8% | -1% | ? | nt | nt
O=C(Nc1ccncc1)Nc1ccc(F)c(Cl)c1 | ? | 1% | -27% | ? | ? | ?
CCCCCCn1ccc(=N)cc1 | 4% | 0% | 8% | 2% | nt | nt
COc1ccc(N2C(=O)CS(=O)C(c3ccccc3)C2=O)cc1 (stereo not given) | ? | 0% | -12% | ? | ? | -19%
Cc1ccnc(NS(=O)(=O)c2ccc(NC(=O)Cc3ccc(Cl)cc3)cc2)n1 | 27µM* | 0% | -5% | -4% | 15µM* | ?
COc1cccc(CC(=O)Nc2ccc(S(=O)(=O)Nc3nccs3)cc2)c1 | 19µM* | 0% | nt | 4% | 19µM* | ?
O=c1/c(=C\c2cc([N+](=O)[O-])cc([N+](=O)[O-])c2O)sc2nc3ccccc3n12 | ? | 0% | ? | 0% | ? | -7%
O=C(CCc1ccccc1)NNC(=O)c1ccc(NC(=O)c2ccccc2)cc1 | ? | 0% | nt | 0% | ? | ?
CCc1cnc2c(c1SCC(=O)NCc1ccc(F)cc1)c(=O)n(C)c(=O)n2C | nt | nt | nt | -5% | nt | nt
O=C(Cc1ccc(Cl)cc1)Nc1ccc(S(=O)(=O)Nc2ncccn2)cc1 | 21µM* | -1% | -11% | ? | 11µM* | 19µM*
Cc1cc(N(C)C)ccc1[N+](=O)[O-] | ? | -1% | ? | -5% | ? | 30µM*
O=C1c2c([N+](=O)[O-])cc([N+](=O)[O-])cc2S(=O)N1Cc1ccccc1 (stereo not given) | 27µM* | 0% | ? | ? | 6% | -5%
S=c1[nH]nc(-c2ccccc2)n1/N=C/C=C/c1ccco1 | -21% | 0% | ? | 8% | nt | nt
NC(=S)N/N=C1\CC(c2ccc3c(c2)OCCO3)Oc2ccc(F)cc21 (stereo not given) | 1% | 0% | nt | ? | nt | nt
COc1cc2c(cc1OC)[C@@H]1O[C@](CCCCN3C(=O)c4ccccc4C3=O)(C2)Oc2cc(C)n(-c3ccccc3)c(=O)c21 | 0%[11.5 µM] | 0%[9.22 µM] | 9%[11.5 µM] | ? | nt | nt
CC(C)(C)OC(=O)NCc1ccc(CNC(=O)c2nc[nH]c2C(=O)N2CCN(c3ccccc3)CC2)cc1 | 5% | 0% | nt | -8% | nt | nt
S=c1[nH]nc(-c2cccnc2)n1/N=C/C=C/c1ccco1 | 30µM* | 0% | 16% | -1% | 6µM* | ?
O=C(N/N=C/c1ccncc1)c1ccc(NC(=O)c2cccc(Cl)c2)cc1 | ? | 4% | -19% | -1% | -28% | ?
COc1ccc([C@]23Cc4ccccc4C(O2)C2=C(O3)C(=O)c3ccccc3C2=O)cc1 | 2%[11.5 µM] | 1%[9.22 µM] | 10%[11.5 µM] | 18%[9.22 µM] | nt | nt
COc1cccc(-c2c(-c3cc(OC)cc(OC)c3)n(C)c3ccc(-c4cccc5[nH]ccc45)cc23)c1 | -1% | -1% | nt | ? | nt | nt
O=C(CN1C(=O)/C(=C2\SC(=S)N(CCS(=O)(=O)O)C2=O)c2ccccc21)Nc1cccc(Br)c1 | 27µM* | 0% | 9% | 17% | 4.3µM* | 7.6µM*
O=C1C=C(NCc2ccc(Cl)c(Cl)c2)CC1 | 4.8µM* | 0% | -5% | ? | 4.8µM* | 6µM*
CCOc1ccc(NC(=O)c2c(NCc3ccc(C)o3)sc3c2CCCCC3)cc1 | nt | nt | nt | -7% | nt | nt
COc1ccc(NC(=O)C(=O)NCCc2csc(-c3ccc(Cl)cc3)n2)cc1 | nt | nt | nt | 0% | nt | nt
COc1ccc(C2C(=O)N(C3CCCCCC3)CC(=O)N2CCC2=CCCCC2)cc1 (stereo not given) | nt | nt | nt | -1% | nt | nt
SMILES | Tb PFK inh-1 | B2AR arrestin | MBNL1-CUG inh | Chronic BCR inh | TbPFK ATP | Tb PFK inh-2
NC(=O)Nc1ccc(Cl)cc1 | 21µM* | 0% | -6% | 1% | 24µM* | 30µM*
Nc1nc(SCc2ccc(Cl)cc2)[nH]c(=O)c1-c1ccccc1 | -8% | 0% | -4% | -18% | nt | nt
O=C(CN1C(=O)/C(=C2/SC(=S)N(CCS(=O)(=O)O)C2=O)c2ccccc21)Nc1cccc(C(F)(F)F)c1 | ? | 0% | nt | 7% | nt | nt
O=C(NCc1cccnc1)C(=O)NCC1OCCN1S(=O)(=O)c1ccc(F)cc1 (stereo not given) | ? | 0% | -39% | 0% | ? | -30%
O=[N+]([O-])c1ccc(N/N=C/c2cccc(O)c2O)c(S(=O)(=O)N2CCOCC2)c1 | -2% | 0% | ? | -3% | nt | nt
O=[N+]([O-])c1ccc(N/N=C/c2ccc(O)c(O)c2O)c(S(=O)(=O)N2CCOCC2)c1 | ? | 0% | ? | 0% | ? | ?
CCCCCCCCCCCCCCCCn1cc[n+](CC(C)=O)c1 | ? | 0% | 4% | -1% | -7% | -7%
Cc1oc(-c2ccc(Cl)cc2)nc1CS(=O)CC(=O)NCCc1ccccc1 (stereo not given) | nt | nt | nt | 17% | nt | nt
O=C(Cc1ccc(Br)cc1)Nc1ccc(S(=O)(=O)Nc2ncccn2)cc1 | 24µM* | 0% | 5% | 2% | 21µM* | 21µM*
O=C(CN1CCN(S(=O)(=O)c2ccc(F)cc2)CC1)NCC1(N2CCOCC2)CCCCC1 | -4% | 0% | nt | 0% | nt | nt
O=C(Nc1ccc(Cl)cc1)Nc1cccnc1 | 17µM* | 0% | -22% | -10% | ? | ?
Cc1ccc(N2CC(NC(=O)/C=C\c3ccc4c(c3)OCO4)CC2=O)cc1 (stereo not given) | nt | nt | nt | -16% | nt | nt
CCCCC(=O)Nc1ccc(F)c(Cl)c1 | ? | 0% | ? | 1% | ? | -12%
Cc1cccc(OCC(=O)NCc2ccc3c(c2)CCN3C(=O)c2ccc(Cl)cc2)c1 | nt | nt | nt | 25% | nt | nt
CN(Cc1cccnc1)C(=O)c1ccc(Cl)c(NS(=O)(=O)c2ccc(F)cc2)c1 | 0% | 0% | nt | 1% | nt | nt
CCc1ccccc1N(C)S(=O)(=O)c1ccc2[nH]cc(C(=O)NCCOC)c(=O)c2c1 | nt | nt | nt | 4% | nt | nt
COc1cccc(N2CC(C(=O)Nc3ccc(F)cc3)CC2=O)c1 (stereo not given) | 19µM* | 1% | 12% | 1% | 6% | -5%
COc1ccc(-c2ccc3nnc(SCC(N)=O)n3n2)cc1 | 1% | 0% | 30% | 10% | nt | nt
COc1ccc(CC(=O)Nc2ccc(S(=O)(=O)Nc3nccs3)cc2)cc1 | ? | 0% | -1% | 0% | nt | nt
COc1cc(OC)cc(C(=O)NNC(=O)c2ccccn2)c1 | 13% | 0% | 31% | ? | nt | nt
COc1cc(C2/C(=C(/O)c3ccc(F)cc3)C(=O)C(=O)N2CCCC(=O)O)ccc1O (stereo not given) | ? | 0% | 2% | -8% | 12µM* | 21µM*
O=C(Nc1ccc(-n2cnnn2)cc1)c1cc(S(=O)(=O)N2CCCC2)ccc1Cl | 3% | -1% | nt | 4% | nt | nt
CN(CCO)C(=O)c1ccc(-c2nn(C)c(=O)c3ccccc23)cc1 | 1% | 6% | -4% | ? | nt | nt

Screening results: PubChem BioAssay, National Center for Advancing Translational Sciences (NCATS)
